Measured values from ChEMBL document CHEMBL4888484, “Replenishing the malaria drug discovery pipeline: Screening and hit evaluation of the MMV Hit Generation Library 1 (HGL1) against asexual blood stage Plasmodium falciparum ,using a nano luciferase reporter read-out” (2022).
Out of some 150,000 compounds screened, about 540 (0.36%) showed an effect of 50% or more. The sample holds strong results, similar compounds and a random draw of the others, so the mix is not that of the screen.

system: Plasmodium falciparum; assay: Primary screen in NF54 nanoGlo assay, in single point, at 2uM, 72h; a lower Z score goes with more inhibition; assay type: functional, Erythrocyte; conditions: timepoint 72 hour

SMILES	% Inhibition [%]	Z score
Cn1cncc1CC(=O)Nc1ccnc(NC(=O)OC(C)(C)C)c1	94	-14.52
Clc1cccc(-c2ccc(CN3CCN([C@H]4CCNC4)CC3)o2)c1	-17	1.55
Cc1cccc(OCC(=O)Nc2cc(-c3noc(C)n3)sc2C)c1	-14	2.32
CC1(C)[C@H]2CC=C(CCNc3nc(-c4ccncc4)nc4c3CNC4)[C@@H]1C2	0	-0.03
c1ccc(-c2cc([C@@H]3NCCc4[nH]cnc43)on2)cc1	-4	0.56
CCN(C)C1(CNC(=O)c2ccc(-c3cnccn3)cc2)CCCC1	-14	2.04
Cc1cc(C2CCC(C(=O)NCC3CC3)CN2C(=O)NC(C)C)ccc1F (centres undefined)	0	0
Cc1cc(C(=O)N2CCOC3(CCS(=O)(=O)CC3)C2)c(C)s1	-13	1.28
OC1=Nc2c(ncn2-c2cc(F)cc(F)c2)[C@@H](c2cccnc2)C1	34	-3.88
O=C(NCc1ccc(-n2cncn2)nc1)c1ccncc1	-19	1.67
O=C(CN1C(=O)c2ccccc2C1=O)N1CC(=O)N2CCc3ccccc3[C@@H]2C1	65	-8.85
c1cnc(NCc2cnc(N3CCCC3)s2)cn1	-3	0.38
Cc1cccc(C(=O)Nc2nc3cc4sc(NC(=O)c5cccc(C)c5)nc4cc3s2)c1	64	0.77
COc1c2c(cc3c1[C@@H](C#CCOc1ccccc1)[N+](C)(C)CC3)OCO2	64	-13.6
CC1CCN(Cc2ccc(-c3ncnn3C(C)(C)C)o2)CC1	-6	1.14
O=C(Nc1cc(Br)cc(C(F)(F)F)c1)c1ccnnc1	-2	0.3
COc1ccc2c(O)c(C(=O)NCCN(C)C)cnc2c1	-7	0.96
COc1ccc(C[C@@]2(CCC(=O)N3CCCCC3)CCC(=O)N2)cc1	4	-0.58
CCc1nccc(CN2CCC[C@H](CS(C)(=O)=O)C2)n1	-20	2.11
CC(C)[C@H]1CN(C)CCN1Cc1ccc2cc(O)ccc2c1	-17	2.23
Oc1cc(C(F)(F)F)c2cc3c(cc2n1)OCO3	30	-3.35

SMILES	% Inhibition [%]	Z score
COc1ccc(-c2c(-c3ccc(C)c(C)c3)[nH]c3c2c(=O)[nH]c(=O)n3C)cc1	-4	0.68
Cc1ccc(S(=O)(=O)c2c(NC(=O)c3ccco3)n(C3CCCCC3)c3nc4ccccc4nc23)cc1	-11	1.85
O=C(c1ccccc1Oc1ccccc1)N1CCO[C@]2(CNCCOC2)C1	5	-0.96
CCCN1C(=O)c2ccccc2N2C(=O)CC[C@@]12C(=O)Nc1cccc(NC(C)=O)c1	8	-1.31
O=S(=O)(CCO)c1ccc(NCc2ccc(Cl)s2)cc1	-5	0.74
O=C(O)c1ccccc1-c1cc(O)cc(CC[C@H]2CCCCN2)c1	-15	2.8
CN(C)C1(CNc2ncc(F)cn2)CCCC1	-3	0.48
CCOc1ccc(-c2cn(Cc3ccncc3)nn2)cc1Cl	-10	2.05
O=C(C[n+]1nc(-c2n[n+](CC(=O)c3ccccc3)c3n2CCCCC3)n2c1CCCCC2)c1ccccc1	6	-1.08
COc1nccnc1-c1cc(O)cc(CC[C@H]2CCCCN2)c1	-23	3.42
C[C@H](OC(=O)CNC(=O)OC(C)(C)C)C(=O)N1CCCCCC1	-12	1.29
CCc1cc(NC(=O)N[C@@H](C)c2nc(C(F)(F)F)no2)n(C)n1	-7	1
COc1ccc(CNCCC2C(C)CN(C)C(C)C2Cc2ccccc2)cc1 (centres undefined)	55	-7.17
COc1ccc(CC(=O)N[C@H]2CCOC2)cc1OC	-1	0.14
COc1cccc(CCn2ccnc2C(C)C)c1	-4	0.93
CC1CN(C(CNCc2cnn(C)c2)c2cccs2)CCO1 (centres undefined)	-9	0.92
CCc1cc(N2CCCO2)nc(-c2ccncc2)n1	1	-0.06
Cc1ccc(C2=C[C@@H](c3ccc(Cl)cc3)n3nc(NC(=O)c4ccccc4)nc3N2)cc1	84	-8.34
Cc1cccc([C@@H](NC(=O)Nc2ncco2)C(F)(F)F)c1	54	1.59
COc1cc(C(=O)NCCNC(=O)c2cc(-c3ccccc3)nc3ccccc23)cc(OC)c1OC	-11	1.69
CCc1ccc(NC(=O)c2sc3nc(C)c(C(=O)Nc4ccc(C)cc4C)c(-c4ccccc4Cl)c3c2N)cc1	40	-2.96
